{
  "source": "the supplement of paper PMC8728848",
  "binders": {"B1": {"name": "CcfD (Bacteroides vulgatus), A6KYX8 (protein)", "chain": "MKYKNYFKSIIYLALGAFTLGSCEDFLDRQEDEKLTFDKIWESRNTTQQYWLNAMSFLPNENGSLQGDTEPYLGASDECTIAYDRQYRWINFGTWNPSQVPYYKMDHYYKGIRECNIFLQNVYKCSDPLVTKDQLDEWYWQTRFARAYYYFLMMRDYGPVFLLGDDLLDFTASTEELYRPRNTWDQCVNYVVSEMTQCAESGVVLQQSDLPAAKWGLATVGTCHAVISRLLLYSARPLFNGNKLYSTVKNPDAPDFPELSGVKLFPELDNTKWQKAAEAAKKLIDNPCYELYRAGNDNPYEDYYGVTHETWNKELIWTDRYNGLFSWGVGTVPTGVAGTAYGAVGPTQALVDAYAMNTGWYPITGYEADGTPIVEPLSGYELASELEKSSWIYPSGGWSNKADFEIEAPNMYKDREPRFYVTVFFGGNQWLHGNSATSISFAKGGNGNKSHDYPKSGYLCNRFYDHKLNSSEGQWGNITFPVFRLGEIYLNFIEAVLECKKNGVALDPSYEALAMEKWADLRKRAGLDPITSIYGQVSTEELIQLCRKERQIELAFERHRYFDTRTWMIATQTDNGKMYGMNTSCPLDAGMKGTETPDGFWERTAFETRVFQNKHYLYPFSQRELDRNKLLTQNYGW"}},
  "test_in_all_cases": "glycan array binding signal (z-score within array); higher = stronger binding",
  "details_in_all_cases": "glycan notation: IUPAC condensed, linker removed",
  "key": {"[1]": {"target": "Fuc(a1-2)Gal(b1-4)Fuc(a1-3)]GlcNAc(b1-2)Man(a1-3)[Fuc(a1-2)Gal(b1-4)[Fuc(a1-3)]GlcNAc(b1-2)Man(a1-6)]Man(b1-4)GlcNAc(b1-4)GlcNAc", "summary_of_the_method": "(§1)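 Arrays were curated from the Consortium for Functional Glycomics database, 3228 in total, and kept only where the protein sequence was available. Binding is expressed as a within-array Z-score. This score was averaged across arrays of the same protein sequence at different concentrations or buffers and across linkers, and negative values can be read as non-binding.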"}, "[2]": {"target": "Fuc(a1-2)Gal(b1-4)GlcNAc(b1-2)Man(a1-3)[Fuc(a1-2)Gal(b1-4)GlcNAc(b1-2)Man(a1-6)]Man(b1-4)GlcNAc(b1-4)GlcNAc", "summary_of_the_method": "as §1"}, "[3]": {"target": "Fuc(a1-2)Gal(b1-4)GlcNAc(b1-3)Gal(b1-4)GlcNAc(b1-2)Man(a1-3)[Fuc(a1-2)Gal(b1-4)GlcNAc(b1-3)Gal(b1-4)GlcNAc(b1-2)Man(a1-6)]Man(b1-4)GlcNAc(b1-4)GlcNAc", "summary_of_the_method": "as §1"}, "[4]": {"target": "Fuc(a1-2)Gal(b1-4)GlcNAc(b1-6)GalNAc", "summary_of_the_method": "as §1"}, "[5]": {"target": "Fuc(a1-2)Gal(b1-4)GlcNAc6S", "summary_of_the_method": "as §1"}, "[6]": {"target": "Fuc(a1-2)Gal(b1-4)[Fuc(a1-3)]GlcNAc(b1-3)GalNAc", "summary_of_the_method": "as §1"}, "[7]": {"target": "Fuc(a1-2)[Gal(a1-3)]Gal(b1-3)GlcNAc(b1-2)Man(a1-3)[Fuc(a1-2)[Gal(a1-3)]Gal(b1-3)GlcNAc(b1-2)Man(a1-6)]Man(b1-4)GlcNAc(b1-4)GlcNAc", "summary_of_the_method": "as §1"}, "[8]": {"target": "Fuc(a1-2)[Gal(a1-3)]Gal(b1-4)GlcNAc(b1-2)Man", "summary_of_the_method": "as §1"}, "[9]": {"target": "Fuc(a1-2)[GalNAc(a1-3)]Gal(b1-3)GlcNAc(b1-6)GalNAc", "summary_of_the_method": "as §1"}, "[10]": {"target": "Fuc(a1-2)[GalNAc(a1-3)]Gal(b1-4)GlcNAc(b1-2)Man(a1-3)[Fuc(a1-2)[GalNAc(a1-3)]Gal(b1-4)GlcNAc(b1-2)Man(a1-6)]Man(b1-4)GlcNAc(b1-4)GlcNAc", "summary_of_the_method": "as §1"}, "[11]": {"target": "Fuc(a1-2)[GalNAc(a1-3)]Gal(b1-4)GlcNAc(b1-3)[Fuc(a1-2)[GalNAc(a1-3)]Gal(b1-4)GlcNAc(b1-6)]GalNAc", "summary_of_the_method": "as §1"}, "[12]": {"target": "Fuc(a1-3)[Gal3S(b1-4)]Glc", "summary_of_the_method": "as §1"}, "[13]": {"target": "Gal(a1-3)Gal", "summary_of_the_method": "as §1"}, "[14]": {"target": "Gal(a1-3)Gal(b1-4)[Fuc(a1-3)]GlcNAc", "summary_of_the_method": "as §1"}, "[15]": {"target": "Gal(b1-3)[Fuc(a1-4)]GlcNAc", "summary_of_the_method": "as §1"}, "[16]": {"target": "Gal(b1-4)GalNAc(b1-3)[Fuc(a1-2)]Gal(b1-4)GlcNAc", "summary_of_the_method": "as §1"}, "[17]": {"target": "Gal(b1-4)GlcNAc(b1-2)Man(a1-3)Man(b1-4)GlcNAc(b1-4)GlcNAc", "summary_of_the_method": "as §1"}, "[18]": {"target": "Gal(b1-4)GlcNAc(b1-2)[Gal(b1-4)GlcNAc(b1-4)]Man(a1-3)[GlcNAc(b1-4)][Gal(b1-4)GlcNAc(b1-2)[Gal(b1-4)GlcNAc(b1-6)]Man(a1-6)]Man(b1-4)GlcNAc(b1-4)GlcNAc", "summary_of_the_method": "as §1"}, "[19]": {"target": "Gal(b1-4)GlcNAc(b1-3)Gal(b1-3)GlcNAc", "summary_of_the_method": "as §1"}, "[20]": {"target": "Gal(b1-4)GlcNAc(b1-3)Gal(b1-4)GlcNAc(b1-3)Gal(b1-4)GlcNAc", "summary_of_the_method": "as §1"}, "[21]": {"target": "Gal(b1-4)GlcNAc(b1-3)Gal(b1-4)GlcNAc(b1-3)Gal(b1-4)GlcNAc(b1-3)Gal(b1-4)GlcNAc(b1-2)Man(a1-3)[Gal(b1-4)GlcNAc(b1-3)Gal(b1-4)GlcNAc(b1-3)Gal(b1-4)GlcNAc(b1-3)Gal(b1-4)GlcNAc(b1-2)Man(a1-6)]Man(b1-4)GlcNAc(b1-4)[Fuc(a1-6)]GlcNAc", "summary_of_the_method": "as §1"}, "[22]": {"target": "GalNAc(b1-4)GlcNAc(b1-2)Man", "summary_of_the_method": "as §1"}, "[23]": {"target": "GalNAc3S(b1-4)GlcNAc3S", "summary_of_the_method": "as §1"}, "[24]": {"target": "GlcNAc(b1-2)[GlcNAc(b1-6)]Man(a1-6)[GlcNAc(b1-2)Man(a1-3)]Man(b1-4)GlcNAc(b1-4)GlcNAc", "summary_of_the_method": "as §1"}, "[25]": {"target": "GlcNAc(b1-3)Gal(b1-4)Glc", "summary_of_the_method": "as §1"}, "[26]": {"target": "GlcNAc(b1-3)Gal(b1-4)GlcNAc", "summary_of_the_method": "as §1"}, "[27]": {"target": "GlcNAc(b1-3)Gal(b1-4)GlcNAc(b1-2)[GlcNAc(b1-3)Gal(b1-4)GlcNAc(b1-6)]Man(a1-6)[GlcNAc(b1-3)Gal(b1-4)GlcNAc(b1-2)Man(a1-3)]Man(b1-4)GlcNAc(b1-4)GlcNAc", "summary_of_the_method": "as §1"}, "[28]": {"target": "GlcNAc(b1-3)GalNAc", "summary_of_the_method": "as §1"}, "[29]": {"target": "GlcNAc(b1-3)[GlcNAc(b1-4)][GlcNAc(b1-6)]GlcNAc", "summary_of_the_method": "as §1"}, "[30]": {"target": "Man(a1-3)[Man(a1-6)]Man(a1-6)[Man(a1-2)Man(a1-3)]Man(b1-4)GlcNAc(b1-4)GlcNAc", "summary_of_the_method": "as §1"}},
  "note": "Shown is part of a subset that was picked to be rich in the strongest signals.",
  "data": [
    {"binder": "B1", "values": [
      {"measurement": "glycan array binding signal (z-score)", "setting": "[1]", "value": 2},
      {"measurement": "glycan array binding signal (z-score)", "setting": "[2]", "value": 4.7},
      {"measurement": "glycan array binding signal (z-score)", "setting": "[3]", "value": 4.15},
      {"measurement": "glycan array binding signal (z-score)", "setting": "[4]", "value": 0.552},
      {"measurement": "glycan array binding signal (z-score)", "setting": "[5]", "value": 1.84},
      {"measurement": "glycan array binding signal (z-score)", "setting": "[6]", "value": 0.374},
      {"measurement": "glycan array binding signal (z-score)", "setting": "[7]", "value": 3.23},
      {"measurement": "glycan array binding signal (z-score)", "setting": "[8]", "value": -0.282},
      {"measurement": "glycan array binding signal (z-score)", "setting": "[9]", "value": -0.82},
      {"measurement": "glycan array binding signal (z-score)", "setting": "[10]", "value": 4.4},
      {"measurement": "glycan array binding signal (z-score)", "setting": "[11]", "value": 0.323},
      {"measurement": "glycan array binding signal (z-score)", "setting": "[12]", "value": -0.429},
      {"measurement": "glycan array binding signal (z-score)", "setting": "[13]", "value": 0.343},
      {"measurement": "glycan array binding signal (z-score)", "setting": "[14]", "value": 0.14},
      {"measurement": "glycan array binding signal (z-score)", "setting": "[15]", "value": -0.269},
      {"measurement": "glycan array binding signal (z-score)", "setting": "[16]", "value": -0.749},
      {"measurement": "glycan array binding signal (z-score)", "setting": "[17]", "value": 3},
      {"measurement": "glycan array binding signal (z-score)", "setting": "[18]", "value": -0.683},
      {"measurement": "glycan array binding signal (z-score)", "setting": "[19]", "value": -0.932},
      {"measurement": "glycan array binding signal (z-score)", "setting": "[20]", "value": -1.02},
      {"measurement": "glycan array binding signal (z-score)", "setting": "[21]", "value": 0.003},
      {"measurement": "glycan array binding signal (z-score)", "setting": "[22]", "value": -0.896},
      {"measurement": "glycan array binding signal (z-score)", "setting": "[23]", "value": -0.21},
      {"measurement": "glycan array binding signal (z-score)", "setting": "[24]", "value": -0.663},
      {"measurement": "glycan array binding signal (z-score)", "setting": "[25]", "value": -0.881},
      {"measurement": "glycan array binding signal (z-score)", "setting": "[26]", "value": -1.04},
      {"measurement": "glycan array binding signal (z-score)", "setting": "[27]", "value": 3.38},
      {"measurement": "glycan array binding signal (z-score)", "setting": "[28]", "value": -0.332},
      {"measurement": "glycan array binding signal (z-score)", "setting": "[29]", "value": 2.41},
      {"measurement": "glycan array binding signal (z-score)", "setting": "[30]", "value": -0.673}
    ]}
  ]
}
